# Most compounds without a hit are left out; they make up all but 10% or so of the library.
# hNpr1 antagonist: Natriuretic polypeptide receptor (hNpr1) antagonism - Primary qHTS; 1.6% of 76,000 active; Potency, µM (doses to about 46.3 µM), for the others: at the highest dose activity change, negative = inhibition, usual class: inhibitors; HEK293 hNpr1 GloSensor cGMP, ANP-stimulated luminescence; Atrial natriuretic peptide receptor 1 (Homo sapiens), P16066; AID 1347048, 2019; calls by dose curve; further: nearly all actives have a fitted effect of over 60% in size
#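 HEK293 cells stably expressing human Npr1 and cGMP GloSensor pGS-40F, loaded 2 h with 2% GloSensor reagent, given compound 30 min at room temperature. Luminescence read before and 20 min after 0.1 nM hNppA.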
# 3T3 cytotox: Cytotoxic Profiling in NIH 3T3 Cell Line of Diverse Libraries Using Quantitative High-Throughput Screening; Potency, µM (doses to about 96.7 µM), for inactives: at the top dose activity change, negative = cytotoxicity, hits mostly inhibitors; 4.3% of 94,000 active; NIH 3T3 viability, CellTiter-Glo ATP luminescence, 48-72 h; further: nearly all actives have a fitted effect of over 55% in size
#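 Luminescent ATP readout (CellTiter-Glo, 10 min RT) after 48 or 72 hr compound exposure of NIH 3T3 cells seeded at 400 cells/well in 1536-well format; quantitative HTS.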
# HEK293 tox: Cytotoxic Profiling in HEK 293 Cell Line of Diverse Libraries Using Quantitative High-Throughput Screening; HEK 293 viability, ATP luminescence (CellTiter-Glo), 48-72 h; Potency, µM (titrated, usually from 115 µM), for inactives: at the top dose activity change, negative = cytotoxicity, actives largely listed as inhibitors; 6.6% of 94,000 active; AID 1345083, 2018; further: nearly all actives have a fitted effect of over 60% in size
#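 Pintool-delivered compounds were incubated with HEK 293 cells (250 cells/well) at 37 degree Celsius for 48 or 72 hr. ATP-dependent luminescence (CellTiter-Glo) then reported remaining viable cells.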
# FLuc inh: Firefly luciferase inhibition profiling of diverse chemical library using quantitative high-throughput screening; purified P. pyralis luciferase, luminescence, biochemical; 2.5% of 76,000 active; Luciferin 4-monooxygenase (Photinus pyralis), P08659; Potency, µM (highest dose often 115 µM), usual class: inhibitors; further: nearly all actives have a fitted effect of over 65% in size
#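 Purified P. pyralis luciferase (10nM final) in 50mM Tris acetate pH 7.5, 10mM Mg acetate, 0.01% Tween-20, 0.05% BSA with 10uM D-luciferin and 10uM ATP. Compounds titrated qHTS. Luminescence imaged on CCD.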
# GPT2 inhibitor: Primary qHTS assay for inhibitors of Glutamate pyruvate transaminase 2 (GPT2). Potency, µM (titrated, usually from 57.7 µM), for inactives: top-dose activity change, negative = inhibition, hits mostly inhibitors. 0.25% of 100,000 active. Recombinant GPT2, coupled pyruvate oxidase/HRP Amplex Red fluorescence; further: nearly all actives have a fitted effect of over 60% in size
#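 GPT2 10ng/uL, a-KG 250uM, L-Ala 2mM, HEPES pH7.5 + 0.0001% Tween; 30 min RT. Then Amplex mix (PO/HRP/ThPP), 30 min RT dark, fluorescence. AOA 50uM used as positive control.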
# * hit, by the source's call; i = inactive; ? = inconclusive; / = no result shown; [ ] = dose if it differs, or a comment. Unless noted, the call rests on the fitted dose curve; in most records, active means well fitted curve in the direction sought with a large enough effect; inconclusive means small, poorly fitted or top-dose-only effect, or another doubt; inactive means no such curve, though single readings can be large; an effect the other way counts as inactive or inconclusive. On the % scale 0 is the no-effect control and ±100 the full control effect; potency means the concentration at half of the fitted maximal effect.
SMILES,hNpr1 antagonist,3T3 cytotox,HEK293 tox,FLuc inh,GPT2 inhibitor
c1ccc(CCCN2CC[C@H](c3nc4ccccc4s3)C2)cc1,-20%[70.6 µM],89µM*,100µM*,?,-17%[88.5 µM]
O=C(Nc1cccn2nc(C3CCC3)nc12)c1ccccn1,-20%,8.9µM*,?,i,i
O=S(=O)(N1CCCC1)N1CCOC(Cc2cccc(C(F)(F)F)c2)C1 (centres undefined),0%,-31%,?,i,-17%
COc1ccc(-c2ccc(C(=O)N3CCC(NC(=O)c4ccccc4Cl)CC3)cc2)nn1,/,-27%,?,/,/
O=C(Nc1ccccc1)N1CCCN(CCn2nc3n(c2=O)CCCC3)CC1,/,-21%,-3%,/,/
COc1cc(CNC(=O)CCC2CCN(C(=O)c3ccccc3F)CC2)cc(OC)c1,0%,-8%,4%,i,-7%
O=C(c1ccc(F)cc1)N1CCN(C(=O)c2nnn3c2COC(c2ccc(Cl)cc2)C3)CC1 (centres undefined),-26%,?,40µM*,i,0%
CC(C)NC(=O)C1CCN(c2nccc(Nc3ccccc3Cl)n2)CC1,/,?,?,/,i
CCOc1ccccc1C(=O)NCc1nnc2cc(-c3nc(C(C)C)no3)ccn12,-24%,?,?,i,i
Cc1cn2nc(C(=O)Nc3ccc(N(C)C)cc3)cc2c(N(C)Cc2ccccc2)n1,-10%,?,?,2.5µM*,?
Cc1ccccc1NCc1nc2c(n1Cc1ccccc1)C(=O)N(CCOc1ccccc1)CCN2,-19%,32µM*,?,i,-14%
CCc1nc(-c2cccc(C)c2)c(-c2ccnc(NC(=O)c3ccccc3)c2)s1,/,/,/,/,-18%
O=C(c1ccccc1)N1CCC2(C1)C(=O)N(Cc1ccccc1)c1ccccc12 (centres undefined),-27%,?,?,i,i
CN1CCN(Cc2cn3c(=O)n(C)cc(-c4ccccc4F)c3n2)CC1,0%[70.6 µM],i,?,i,4%[88.5 µM]
O=C(NCc1ccccc1F)c1ccc2c(c1)CN(Cc1cccc(F)c1)CCO2,-12%,?,?,i,i
O=C(Nc1cccnc1)c1ccnc(-c2nnc3ccc(N4CCOCC4)nn23)c1,9%[70.6 µM],100µM*,-10%[172 µM],i,0%[88.5 µM]
NS(=O)(=O)c1ccc(CCNC(=O)c2cc(-c3ccc[nH]3)n[nH]2)cc1,4%,i,0%,i,i
O=C(NC1CCCN(c2cc(-c3ccccc3)[nH]n2)C1)c1ccccc1Br (centres undefined),-17%,?,?,?,i
COCc1cn(C[C@H]2C[C@@H](NC(=O)c3ccc(C#N)cc3)[C@H](O)[C@@H]2O)nn1,-3%[70.6 µM],i,2%[172 µM],i,-1%[88.5 µM]
CN1CCCN(S(=O)(=O)c2ccc(C(F)(F)F)cc2)c2ccccc21,-3%,?,40µM*,i,?
C=CCCC(CN1CCCC1)Oc1ccc(C(=O)N2CCOCC2)cn1 (centres undefined),-2%,0%,i,i,3%
O=C(NCc1cccc(C(F)(F)F)c1)c1nc2sccn2c1-c1ccc(C(F)(F)F)cc1,/,?,40µM*,/,-9%
COc1ccc(C(=O)Nc2ncc(-c3cccc(N(C)C)c3)c3c2OCC3)cc1,?,?,100µM*,?,i
Cn1cc(-c2cc(=O)c3ccnc(NCc4ccc5c(c4)OCO5)c3o2)cn1,0%[70.6 µM],25µM*,?,?,5%[88.5 µM]
COCCOc1cc(=O)n2c(c1C(=O)NCc1ccc(OC)cc1)CCOCC2,-7%,-26%,-29%,i,i
SMILES,hNpr1 antagonist,3T3 cytotox,HEK293 tox,FLuc inh,GPT2 inhibitor
COc1ccc(Nc2cnc3ccc(-c4ccc(OC)c(OC)c4)nn23)cc1OC,-4%[70.6 µM],20µM*,89µM*,?,i
O=C1c2cnc(-c3cccc(CO)c3)nc2OCCN1Cc1ccccc1,-14%[70.6 µM],?,?,18µM*,-5%[88.5 µM]
COc1ccc(C(=O)N[C@@H]2CN(Cc3ccccc3)C[C@H]2CO)cn1,4%,?,28µM*,i,i
Cc1cc(C)c(CNC(=O)c2nc(-c3ccc(F)cc3)cc3c2ccn3C(C)C)c(=O)[nH]1,3%[70.6 µM],45µM*,50µM*,i,i
O=C(N[C@H]1CCN2C(=O)c3cc(-c4ccccc4F)ccc3NC(=O)[C@@H]2C1)c1ccc(F)c(Cl)c1,?,10µM*,10µM*,i,i
COc1ccc(-c2ccccc2NC(=O)C2CCCN(Cc3ccccc3O)C2)cc1 (centres undefined),0%,?,25µM*,i,4%
O=C(C1CCCN1c1nccc(Nc2ccccc2F)n1)N1CCC(Cc2ccccc2)CC1 (centres undefined),/,40µM*,28µM*,/,i
CC(C)C[C@@H]1N[C@H](C(=O)N2CCCC2)Cc2cn(Cc3nccn3C)c3cccc1c23,2%[70.6 µM],-27%[174 µM],?,i,2%[88.5 µM]
Cn1nc(C(=O)N2CCC3(CC2)N=C(c2cccc(Br)c2)NO3)c2ccccc21,-15%,?,45µM*,i,-14%
Cc1nc(C(=O)N2CCCC(CCc3cccc(C(F)(F)F)c3)C2)c(C)o1 (centres undefined),-29%,?,25µM*,i,i
O=C(Cn1ccc2ccccc21)Nc1ccc2c(c1)C(=O)N1CCC[C@H]1C(=O)N2,3%,-24%,-10%,i,?
COCCN1CCOc2nc(-c3cc(F)ccc3OC)ncc2C1=O,3%[70.6 µM],?,?,i,-5%[88.5 µM]
Cc1noc(C)c1-c1cc2c(cc(C)n2C)c(-c2ccccc2)n1,1%[70.6 µM],50µM*,?,i,?
COc1ccc([C@H]2CN(C(=O)c3ccc(C#CC(C)(C)O)cc3)C[C@@H]2N)cc1,7%,-1%,0%,i,i
CCCN(CC1CC1)C(=O)c1coc(COc2ccc3sc(C)nc3c2)n1,?,?,40µM*,i,-18%
O=C(NC1CC1)c1ccc2cc[nH]c2n1,/,5%[174 µM],i,/,1%[88.5 µM]
Cc1ccc(C)c(C(=O)Nc2ccc3c(N4CCCC4)ncnc3c2)c1,-2%,?,?,i,i
COc1ccc(C(=O)N2CCC3(CC2)NC(=O)N(Cc2ccc(F)cc2)C3=O)cc1OC,-13%,?,?,i,i

# Screens from PubChem BioAssay.
